Screening results: PubChem, The Scripps Research Institute Molecular Screening Center
CHO-K1 Ca antag – counter-screen for M1 antagonists: effect in parental CHO-K1 cells; ATP-induced calcium, Fluo-8 fluorescence; inhibition, % at 3 µM; actives 0.6% (n = 360,000);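 active means inhibition above a per-plate cutoff, the plate's mean sample inhibition plus 3 SD, cut at about 24% in these data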;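 further: 0% = DMSO plus EC80 ATP and 100% = DMSO alone without ATP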
CHRM1 agonist – human M1 muscarinic receptor agonists, primary screen, Fluo-8 calcium fluorescence, CHO-K1 cells, HTS. actives 0.33% (n = 360,000). Muscarinic acetylcholine receptor M1 (Homo sapiens), P11229. AID 588814, 2011. activation, % at 3 µM. CHO-K1 hM1, agonist mode; 0% DMSO, 100% acetylcholine EC100;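 active means activation above the run's mean compound activation plus 3 SD, cut at about 16% in these data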;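 further: peak over basal fluorescence ratio within a 140 s kinetic read after compound addition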
Target sequence (P11229 whole entry, looked up): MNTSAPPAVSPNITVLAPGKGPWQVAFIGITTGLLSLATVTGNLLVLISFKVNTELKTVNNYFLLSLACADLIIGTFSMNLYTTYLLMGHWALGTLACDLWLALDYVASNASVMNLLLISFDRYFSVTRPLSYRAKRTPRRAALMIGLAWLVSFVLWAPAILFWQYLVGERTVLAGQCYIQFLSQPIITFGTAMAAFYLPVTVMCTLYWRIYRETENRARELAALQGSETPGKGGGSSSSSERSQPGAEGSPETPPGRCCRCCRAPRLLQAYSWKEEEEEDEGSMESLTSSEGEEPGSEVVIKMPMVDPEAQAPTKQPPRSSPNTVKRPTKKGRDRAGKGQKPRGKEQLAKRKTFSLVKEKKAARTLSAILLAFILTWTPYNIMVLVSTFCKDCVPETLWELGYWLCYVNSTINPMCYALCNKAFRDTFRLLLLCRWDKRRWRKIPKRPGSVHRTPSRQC
CHO-K1 Ca ag – counter-screen for M1 agonists: effect in parental CHO-K1 cells. Fluo-8 calcium fluorescence; scaled to maximal ATP response, vehicle zero. activation, % at 3 µM. actives 0.48% (n = 360,000). AID 602248, 2012; in the data active means activation above about 15%;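 further: untransfected CHO-K1 host cells lacking M1 receptor as counterscreen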
CHO-K1 Ca PAM – nonselective calcium activators in parental CHO-K1 cells, primary screen, counter-screen for M1 PAM project, cell-based, Fluo-8 calcium fluorescence, full deck, 1536-well. ATP EC20; 0% at ATP EC20, 100% at ATP max. activation, % at 3 µM. actives 0.02% (n = 360,000). AID 602247, 2012;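 active means activation above the run cutoff, the mean activation of all test compounds plus 3 SD, cut at about 40% in these data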;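 further: peak over basal fluorescence ratio in a 140 s read after ATP addition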
M1 PAM – human M1 muscarinic receptor positive allosteric modulators, primary screen, CHO-K1 cells, Fluo-8 calcium fluorescence, 1536-well | activation, % at 3 µM | actives 0.088% (n = 360,000) | Muscarinic acetylcholine receptor M1 (Homo sapiens), P11229 | CHO-K1 hM1, ACh EC20; 0% = ACh EC20, 100% = maximal ACh; in the data active means activation above about 19%, passing the limit was not always enough
M1 antag – human M1 muscarinic receptor antagonists, primary screen, CHO-K1 cells, Fluo-8 calcium fluorescence, 1536-well. CHO-K1 hM1, ACh EC80 antagonist. inhibition, % at 3 µM. actives 1.3% (n = 360,000);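 active means percent inhibition above its own plate's cutoff, namely the mean of that plate's compound wells plus 3 SD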;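 further: peak over basal fluorescence ratio during 140 s after agonist addition; 0% = ACh EC80 plus DMSO and 100% = DMSO alone without agonist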
* hit, by the source's call; ! = not active in a repeat. A selection: hits, their analogues and other compounds. The true share with any hit is near 2.3%.

SMILES	CHO-K1 Ca antag	CHRM1 agonist	CHO-K1 Ca ag	CHO-K1 Ca PAM	M1 PAM	M1 antag
CCOCCn1ccc2c(OCC(=O)Nc3cc(OC)ccc3OC)cccc2c1=O	-11	-4	3	-13	-8	8
OC1(c2cccc(C(F)(F)F)c2)CCN(c2ncnc3c2[nH]c2ccc(F)cc23)CC1	22	-1	5	-2	-12	36*
CCCCn1c(=O)nc2n(-c3ccc(Cl)cc3)c3ccccc3cc-2c1=O	27*	-5	-1	-16	-1	-4
CSC1=NSC2=NC(=O)/C(=C/c3coc4ccccc4c3=O)C(=N)N12	35*	78*	45*	-3	-24	56*
CC(C)=CCC/C(C)=C/CC/C(C)=C/COc1ccc2ccc(=O)oc2c1	11	-4	-1	-22	-1	6
Cc1cc(NC(=O)Nc2ccc(Cl)c(Cl)c2)n(-c2ccccc2)n1	2	2	7	2	-5	9
Cc1cccc(C(C)(C)C)c1OCCCCN1CCCC1	-7	16*	2	22	-3	-4
FC(F)(F)C(F)(F)c1nc2nc(Cl)c(Cl)nc2[nH]1	12	0	0	7	-2	6
CS(=O)(=O)c1ccc(N2CCN(c3ccccn3)CC2)c([N+](=O)[O-])c1	-8	-3	3	4	15	-10
O=C(OCc1ccccc1)N1CCc2ccccc21	-6	-5	3	22	3	-15
CCOC(=O)c1sc(NC(=O)Nc2cccc(Cl)c2)cc1C	39*	3	18*	-6	-18	43*
C[C@@H]1CN([C@H](C)CO)C(=O)CCCn2nncc2CO[C@H]1CN(C)Cc1ccc(Oc2ccccc2)cc1	-6	-11	1	15	-32	54*
COc1ccc(-c2csc(NC(=O)c3nc(-c4ccccc4)oc3C)n2)cc1	31*	2	0	-5	10	2
CN(C)C(CNC(=O)c1ccc(NC(=O)c2cccs2)cc1)c1ccccc1 (stereo not given)	-2	-12	1	0	-25	20
COCCNC(=O)C1CCCN(C(=O)c2ccnc(Cl)c2)CC1 (stereo not given)	-3	-1	0	7	7	-13
COc1ccccc1C(CNC(=O)c1ccc(-c2ccccc2Cl)o1)N1CCCC1 (stereo not given)	4	-5	2	-17	-24	84*
COc1ccc(COC(=O)CCNC(=O)c2ccc(Cl)cc2)cc1	-5	-4	0	-13	4	-4
O=C(NCc1ccccc1)C(c1ccc(F)cc1)N(Cc1cccs1)C(=O)c1cnccn1 (stereo not given)	-1	2	5	23	-6	11
CN1CCN(c2ccc(NC(=O)COc3ccccc3Cl)cc2)CC1	-4	-6	1	8	-2	-35
CCN1C(=O)[C@H]2[C@@H](c3ccc(C(F)(F)F)cc3)N[C@]3(CCCN(Cc4ccc(C(F)(F)F)cc4)C3=O)[C@H]2C1=O	-15	-6	0	12	6	-15
CCCCCCCCCCOC(=O)Cn1c(COc2ccc(OC)cc2)[n+](C)c2ccccc21	13	-11	7	-2	-16	41*!
COc1cc(Nc2c3c(nc4ccccc24)CCCC3)cc(OC)c1OC	4	-13	17*	7	-8	14
CCOC(=O)/C(C#N)=C/c1c(N2CCN(Cc3ccc4c(c3)OCO4)CC2)nc2c(C)cccn2c1=O	-3	-8	1	-8	-4	5
CCOCCCn1c(SCC(=O)Nc2ccc(NC(C)=O)cc2)nc2ccccc2c1=O	-2	-2	0	12	2	-18
O=C(CSc1nnc(-c2cccnc2)s1)Nc1ccnc2ccccc12	26*	-2	15	9	-14	34*
SMILES	CHO-K1 Ca antag	CHRM1 agonist	CHO-K1 Ca ag	CHO-K1 Ca PAM	M1 PAM	M1 antag
CN(C)S(=O)(=O)c1cc(NC(=O)c2ccc(-n3ccnc3)c([N+](=O)[O-])c2)ccc1Cl	21	-8	5	-12	-18	26*
CCN(CC)S(=O)(=O)c1ccc(C(=O)NCc2ccc3c(c2)cc(C)n3C)cc1	-5	-11	1	7	-31	57*
CCOC(=O)C1=C(CC)Nc2ccccc2N=C1NC(=O)c1cc(C)on1	-8	-4	5	-12	-9	12
O=C1C(=Cc2cn(-c3ccccc3)nc2-c2ccc(OCc3ccccc3)cc2)SC(=S)N1CCS(=O)(=O)O	-3	-2	2	4	12	-23
COc1ccc(/C=N/OCC(=O)NCc2cccs2)c(OC)c1	-3	-8	0	1	36*	3
COc1ccc(OC)c(NC(=O)c2ccc(-c3cccs3)cc2)c1	0	-9	0	5	1	-11
COc1ccc(C(CNC(=O)c2cc(C)on2)N(C)C)cc1 (stereo not given)	1	-11	0	3	12	-13
COc1cccc(/C=N/NC(=O)c2cc(-c3ccccn3)nc3ccccc23)c1O	-16	-5	4	4	-11	37*
O=C(NC1(Cc2ccccc2)CCN(Cc2ccc(-c3ccccc3)cc2)C1=O)c1ccccc1 (stereo not given)	4	-2	2	-12	-14	37*
CCCCOc1ccc(C(O)(CCC)CCN2CCOCC2)cc1 (stereo not given)	-1	-7	4	19	-17	3
Cc1ccccc1COC(=O)CCCC1=NS(=O)(=O)c2ccccc2N1	-9	23*	13	17	-8	-3
O=S(=O)(c1ccc2c(c1)C(O)c1ccccc1CC2)C(F)(F)F (stereo not given)	9	-7	4	-21	-26	30*
COCCNC(=O)C1(C)CCN(C(=O)Cc2ccc(OC)c(OC)c2)C1 (stereo not given)	-9	-2	0	12	0	-4
O=C(CCCCCn1c(=S)[nH]c2ccc(N3CCOCC3)cc2c1=O)NC1CCN(Cc2ccccc2)CC1	4	-9	0	-8	-26	50*
C#Cc1ccc(NC(=O)C2(C)CCN2C(=O)Cc2ccc(C(C)C)cc2)cc1 (stereo not given)	-11	-6	2	14	-14	14
